Measurements published in the supplement of paper PMC6555819.

What was measured:
Test in all cases: PBM binding z-score (relative to random genomic background probes); higher = stronger binding; sequences stand for … in GC…GCGATTGACAGCGTAGAATGAAGG
[1] = test system: PPARg:RXRa DBDmut IVT, anti-RXR (DBD mutation: RXRa K156A/R161A, NR concentration 270 nM, RXRa partner concentration 90 nM)
In short: (§1)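 Ligand-free nuclear receptor dimers were applied to custom Agilent 4×180K protein-binding microarrays whose double-stranded probes carried direct-repeat seeds, single-nucleotide variants, half-site ablations and random human genomic background sequences in 34-nt variable regions. Incubation lasted 1 h. Binding z-scores were computed against the random background probes from regression-normalized fluorescence.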

[2] = test system: PPARg:RXRa IVT, anti-PPARg (NR concentration 270 nM, RXRa partner concentration 90 nM)
In short: as §1

[3] = test system: PPARg DBDmut:RXRa IVT, anti-PPARg (DBD mutation: PPARg1 K132A/R137A, NR concentration 270 nM, RXRa partner concentration 90 nM)
In short: as §1

[4] = test system: PPARg DBDmut IVT, anti-PPARg (DBD mutation: PPARg1 K132A/R137A, NR concentration 270 nM)
In short: as §1

[5] = test system: PPARg homodimer (NR concentration 180 nM)
In short: as §1

[6] = test system: PXR:RXRa (NR concentration 270 nM, RXRa partner concentration 90 nM)
In short: as §1

[7] = test system: PXR homodimer (NR concentration 270 nM)
In short: as §1

[8] = test system: RARa:RXR (NR concentration 270 nM, RXRa partner concentration 90 nM)
In short: as §1

[9] = test system: RARa homodimer (NR concentration 270 nM)
In short: as §1

[10] = test system: RARb:RXRa (NR concentration 270 nM, RXRa partner concentration 90 nM)
In short: as §1

| Sequence | PBM binding z-score [1] | PBM binding z-score [2] | PBM binding z-score [3] | PBM binding z-score [4] | PBM binding z-score [5] | PBM binding z-score [6] | PBM binding z-score [7] | PBM binding z-score [8] | PBM binding z-score [9] | PBM binding z-score [10] |
| --- | --- | --- | --- | --- | --- | --- | --- | --- | --- | --- |
| TAGCCTAGGTCAGATCGGGCCACTATACGCTATA | 0.727 | 1.46 | -0.3 | -0.905 | 0.204 | 1.73 | -0.326 | 1.39 | -0.348 | 3.01 |
| AGTACGAGGGCAATGAGTTGATAGCACGGGTGGC | 1.59 | 1.15 | 0.233 | 0.248 | 0.203 | 1.32 | 5.08 | 0.221 | 0.00797 | 2.08 |
| CCGTCTGGGGCATAAGGTTACCATAAGCCAGCCC | 1.52 | 1.84 | -1.52 | -1.72 | 0.475 | 0.566 | -0.335 | 1.39 | -0.41 | 1.84 |
| AGAACGAGGGCACGCTGAGTTGACAGCAGAGTAG | 3.94 | 3.77 | 1.38 | 0.377 | 0.462 | 1.46 | -0.0837 | 1.24 | -0.654 | 2.57 |
| TCAGACAGGTGCAGGTAACTCAGGTACGCAGTCG | 1.83 | -0.017 | -0.24 | -0.576 | -0.207 | 0.426 | -0.203 | 0.659 | -0.372 | 0.311 |
| TAGCCGAGGTCATGGGCCAGTATACCACGCGAAC | 1.94 | 4.59 | 1.31 | 0.953 | 2.7 | 5.24 | 0.728 | 5.62 | 0.741 | 5.01 |
| ATATCTAGGTTAGCTGGGGTCATTCAGACTAGGC | 6.63 | 6.38 | 2.02 | 2.45 | 2.3 | 6.2 | 4.27 | 5.11 | 1.57 | 3.18 |
| TATACAGGGTCAAAGGCCAGAGTACGAATGTCGA | 2.36 | 5.11 | 2.18 | 1.49 | 2.55 | 4.55 | 0.583 | 5.75 | 0.928 | 4.5 |
| ATATGTAGGGTACATCCGGGTCATTCAGGCTATG | 5.82 | 6.25 | 2.33 | 1.87 | 1.74 | 4.11 | 9.27 | 3.12 | 0.779 | 1.73 |
| ATCTCTAGGGAACCAAGTTCAGTGAATGCCGAAC | 0.604 | 0.283 | 0.0886 | 0.863 | 0.45 | 1.24 | 1.73 | 0.461 | 0.0341 | 0.674 |
| ACTTACGGGCCAACGAGGTTATAGCACGCGTATA | 0.992 | 0.418 | 0.118 | 0.119 | 0.076 | 1 | 0.334 | 1.16 | 0.0529 | 1.05 |
| CGAACTAGGTCAGAACCGGACAGTGAAGGATGAT | 7.36 | 7.01 | 0.829 | -0.265 | 0.564 | 0.339 | -0.0754 | 0.679 | -0.208 | 2.85 |
| TGAATGCGGTTAAAGATCAGGGAACGTGGCGTCG | -0.715 | 0.725 | 0.416 | 0.69 | 0.0368 | -0.493 | -0.492 | -0.11 | -0.405 | 0.315 |
| TCTCGGAGGAGACGAAGGTCAGAGCTTTCCAGAG | 0.916 | -0.157 | -0.48 | -1.43 | 0.692 | 1.01 | -0.222 | 1.5 | -0.817 | 2.37 |
| TCTTGTAGATCAATAGAGGTTAAGAATGTGCGCT | 2 | 1.37 | 0.489 | 0.485 | 0.502 | 1.65 | 0.282 | 1.86 | 0.562 | 0.764 |
| TGAATGAGGTTATAAGATCAGGGCACGTTGCAAA | 1.2 | 2.64 | 0.65 | 0.308 | 0.364 | 1.19 | -0.152 | 1.77 | 0.42 | 1.48 |
| TATACAGGGACAAAGGCCAGAGTACGAATGTCGA | -0.141 | 1.3 | 0.681 | 0.636 | 0.776 | 0.0293 | 0.479 | 0.273 | 0.492 | 1.54 |
| ATCTCTAGGTACAGATAGTTCAGTGAATGCAAAT | -0.154 | 0.347 | 1.38 | 1.2 | 0.865 | 0.698 | 1.5 | 0.218 | 0.726 | 0.832 |
| CCTTACGGGTCACTGACAGGTTGTAGCATTTGGA | 3.45 | 3.69 | 0.239 | -0.219 | 2.3 | 3.28 | -0.0802 | 4.11 | 0.949 | 3.79 |

| Sequence | PBM binding z-score [1] | PBM binding z-score [2] | PBM binding z-score [3] | PBM binding z-score [4] | PBM binding z-score [5] | PBM binding z-score [6] | PBM binding z-score [7] | PBM binding z-score [8] | PBM binding z-score [9] | PBM binding z-score [10] |
| --- | --- | --- | --- | --- | --- | --- | --- | --- | --- | --- |
| TCTGCTAGGTCTGTTGGTCAGCTAACGAGCTGCC | 0.324 | 0.208 | 0.17 | 0.0841 | -1.76 | -0.467 | -0.379 | -0.461 | -1.79 | 0.107 |
| TCATATAGGTAAATGCTAGGTGATAGTCCGATCT | 4.05 | 2.45 | 0.855 | 0.985 | 0.409 | 0.395 | 0.368 | 0.797 | 1.3 | 0.301 |
| CGAACTAGGTCATTGACAGGACAGTGTATAGTAA | 7.92 | 8.25 | 2.44 | 1.65 | 2.13 | 1.67 | 0.281 | 2.47 | 0.571 | 3.63 |
| ATCTCTAGGTAAGACTCAGTTCAGCGAAGAACGC | 1.67 | 1.01 | 0.389 | 0.673 | 0.96 | 0.943 | 1.37 | 0.477 | 1.01 | 0.277 |
| GCTGCTAGTTCAGGTTGGTCAGCTAACGGGTACG | -0.103 | -0.56 | -0.826 | -0.845 | -0.918 | -0.166 | 0.0964 | -0.23 | -0.341 | 1.01 |
| CCTGCTAGGTCAATGGTCAACTAAAGCAGCTCGC | 3.98 | 4.58 | 0.116 | -1.17 | 1.41 | 1.22 | -0.291 | 2.27 | -0.296 | 3.79 |
| TGAATGATGTTAAAGATCAGGGAACGTGGCGTCG | -0.672 | 0.00051 | 0.678 | 0.88 | 0.216 | -0.226 | 0.0908 | -0.242 | 0.502 | -0.0162 |
| CCTACTGGGCCATTCAGATGTCATTGATCATATG | 4.47 | 3.44 | -0.00111 | 0.0316 | 0.0941 | -0.564 | -0.799 | -0.682 | -0.198 | 0.127 |
| TCAGACAGGTGAAGGAAACTCAGGTACGCAGTCG | 2.96 | 0.598 | 0.181 | -0.163 | 0.667 | 0.502 | 0.224 | 0.564 | 0.502 | 0.976 |
| GCTCGGAAGACAAGGTCAGAGCTTTGTCCGTAGA | 0.0129 | 0.063 | -0.999 | -2.1 | 0.392 | 1.41 | -0.453 | 1.9 | -0.69 | 2.58 |
| AGTCAAAGTTCAGGACGAGGTAACGTCAAGCACG | -0.313 | 1.89 | 0.047 | -0.603 | 3.18 | 3.06 | 1.42 | 3.01 | 1.63 | 4.25 |
| ACTAGCAGGCCAAGGGTCACCCAAGATTAGTCCG | 1.04 | 4.15 | 0.826 | -0.393 | 2.65 | 3.94 | -0.00443 | 5.22 | 1.35 | 3.62 |
| ACTAGCAGGCCAAGTTTAGGTCACTCAAACAAAG | 0.729 | 1.54 | -0.154 | -0.113 | 0.824 | 0.86 | 0.177 | 1.7 | -0.431 | 2.33 |
| CATACATGGTCAGCTAGGCCAGAGTAGGGACGGC | -0.304 | 0.125 | 0.136 | -0.418 | -0.795 | -0.724 | -0.583 | -0.808 | 0.055 | 0.8 |
| TCGAATAGGTTACCAATGGGGCATTCAGCTTTCT | 2.41 | 1.12 | 0.24 | -0.411 | 0.402 | 0.725 | 0.0437 | 0.908 | 0.281 | 1.57 |
| CATACAGGGTTAGCTAGGCCAGAGTAGGGACGGC | -0.169 | 0.541 | -0.056 | -0.72 | -0.367 | -0.275 | -0.684 | 0.13 | -0.529 | 1.07 |
| TCTAGTTGGTCACGGAGGTCAAACACGACGGGTA | 2.37 | 3.95 | 0.658 | 0.77 | 3.43 | 5.11 | 2.87 | 5.16 | 1.13 | 3.9 |
| ATCGAAAGGTCGAGGTTAGTATAGAGAAAGGGAA | 0.147 | 1.68 | 0.823 | 1.11 | 3.22 | 2.65 | 0.569 | 3.81 | 1.39 | 4.09 |
| ATACCAAGGTGATCGTGAGCTCGTTGATACTAAC | 0.283 | 1.08 | 0.353 | 0.874 | 0.404 | -0.0195 | -0.182 | 0.256 | 0.0437 | 0.555 |
